High-throughput results deposited in PubChem BioAssay by ICCB-Longwood Screening Facility, Harvard Medical School.
AID504770: growth inhibitors of E. coli YBA685 in a screen for V. cholerae RctB (chromosome II replication) inhibitors; actives 0.27% (n = 130,000); E. coli YBA685 rctB-dependent plasmid, OD600 growth, 3 h; hits give low values; z-score (test concentration not listed); in the data active means z-score below about -2, passing the limit was not always enough
Ba CapD inh: CapD enzyme inhibition | purified CapD enzyme, fluorescence intensity read-out; hits give low values | z-score (no concentration beside the values) | actives 0.23% (n = 140,000); in the data active means z-score mostly below about -2.9, no sharp cut-off; inactive means mostly above about -1.9
* = called active by the depositor; . = no result given; ! = not active in a repeat. Rows were chosen to be rich in hits. Some 0.34% of all compounds tested hit in one or more screens of this group.

SMILES	AID504770	Ba CapD inh
CC(C)NC(=S)N/N=C/c1ccco1	0.3	-4*
O=C(N/N=C/c1ccccn1)c1ccc([N+](=O)[O-])o1	.	-4.3*
O=C(CSc1nc(O)cc(=O)n1C1CCCC1)NC12CC3CC(CC(C3)C1)C2	-0.75	.
O=C(Nc1cccnc1Sc1ccc(Cl)cc1)C(c1ccccc1)C1CCCC1 (configuration not stated)	.	0.46
N#CC(C#N)=C(N)/C(C#N)=C/c1ccc(-c2cccc(C(=O)O)c2)o1	-0.6	-4*
O=C(N/N=C/c1cccc(O)c1)C1C2CCCCC21 (configuration not stated)	-0.8	-0.12
COc1ccc2c(CCNC(=O)OCCN3CCN(Cc4cc5ccccc5o4)CC3)c[nH]c2c1	.	-0.23
CC(=O)Nc1ccc(S(=O)(=O)N(C)C2CCN(Cc3c(Cl)cccc3Cl)C2)cc1 (configuration not stated)	.	0.42
CC1(C)CC(=O)C=C(Nc2ccc(F)cc2)C1	-1.1	7.5
N#C/C(=C\C=C\c1ccco1)c1nc(-c2ccccc2)cs1	1.1	-4.3*
COC(=O)C(C(=O)OC)C(Nc1ccccc1)c1ccccc1 (configuration not stated)	-0.1	-7.1*
COc1ccc(CCNC(=O)c2ccccc2OC)cc1	0.75	.
COc1ccccc1C(=O)ON1C(=O)CCC1=O	-1.1	-5.5*
CCOC(=O)/C(C#N)=C(O)/C(=C/c1ccccc1)NC(=O)c1ccccc1	.	0.7
CCOC(=O)CCc1c(C)nc2ncnn2c1C	2	-0.22
O=C(CSc1nnc(Cc2cc(=O)[nH]c(=O)[nH]2)n1-c1ccccc1)N1CCCC1	0.7	-0.12
CCOC(=O)CNc1nn2c(=O)c3ccc(C(=O)OC)cc3nc2s1	-0.35	1.4
CC(=O)C12c3ccccc3C(c3ccccc31)C1C(=O)N(c3ccccc3C)C(=O)C12 (configuration not stated)	.	-0.28
Clc1ccc(CNc2nc3ccccc3[nH]2)cc1Cl	-2.8*	-0.24
COc1ccc(CCN2C(=O)/C(=C/c3c(NCCO)nc4ccccn4c3=O)SC2=S)cc1OC	.	0.7
COc1ccc(C(=O)ON2C(=O)CCC2=O)cc1	-0.65	-1.1
CCOC(=O)C1=C(N)Oc2c(c(=O)oc3ccccc23)C1c1cccc(Cl)c1 (configuration not stated)	.	0.87
Cc1c(C#N)c(NC(=O)CSC(=S)N2CCCC2)n(Cc2ccco2)c1C	0.2	.
Nc1ncccc1C(=O)OCCN1C(=O)c2ccccc2C1=O	-0.8	.
N#Cc1ccccc1N1C(=O)c2ccccc2S1(=O)=O	-0.7	0.19
SMILES	AID504770	Ba CapD inh
Cc1cc(/C=C2\C(=O)NC(=O)N(c3ccccc3F)C2=O)c(C)n1-c1cc(C(=O)O)cc(C(=O)O)c1	.	-2.5
O=C(O)CCC(=O)c1ccc(I)cc1	1.5	-0.51
CCCCCCCCCCOCCOCCOC(=O)NNC(=O)CC1Sc2ccccc2NC1=O (configuration not stated)	.	-0.1
Nc1ccccc1-n1c(-c2ccccc2)c2c(c1-c1ccc(Cl)cc1)C(=O)c1ccccc1C2=O	.	-0.15
COc1ccc(NC(=O)c2ccccc2NC(=O)c2cccc(S(=O)(=O)N3CCC(C)CC3)c2)cc1	.	-0.055
COc1cc(OC)nc(C2CCN(C(=O)CCC(=O)NCc3cccc(C(F)(F)F)c3)CC2)n1	.	-0.31
COc1cc(Cc2cnc(N)nc2N)cc(OC)c1OC	-3.1*	-0.015
Cc1c(-c2csc(-c3ccno3)n2)sc2ccccc12	-1.2	-3.5*
Cc1ccc(C)n1-c1ccc(C(=O)O)cc1O	1.3	-9*
CN1CCN(S(=O)(=O)c2ccc3c(c2)oc(=O)c2cc(S(=O)(=O)N4CCN(C)CC4)ccc23)CC1	-0.15	-0.28
CC(=O)Nc1ccc(SCC(=O)C(C)(C)C)cc1	1.6	.
N#C/C(C(=O)N1CCCCC1)=C(/S)Nc1ccccc1	0.3	-1.9
Cc1noc(/C=C/N(C)C)c1S(=O)(=O)N(CCc1ccccc1)Cc1ccccc1	2.4	-4.3*
Cc1cc2oc(=O)cc(CSc3ncccn3)c2cc1Cl	-3.1*	.
c1ccc(-c2ncc(CSc3nnc(-c4cccs4)n3CC3CCCO3)s2)cc1 (configuration not stated)	-0.65	.
O=C(c1ccco1)N(Cc1ccccc1)Cc1cn(-c2ccccc2)nc1-c1ccc(F)cc1	-0.05	-0.16
CC(C)c1ccc(OCc2ccc(C(=O)OCCN3CCCCC3)o2)cc1	-0.45	0.57
CC(=NCCc1ccc(F)cc1)C1=C(O)c2ccccc2C1=O	-0.3	-4.8*
CN1CCN(S(=O)(=O)c2ccc(Br)cc2)CC1	-1.3	-0.23
O=c1oc(-c2c(Cl)cccc2Cl)ns1	.	0.15
COc1ccc(-c2nc(N)s[n+]2-c2ccccc2)cc1	1.5	0.05
O=Nc1ccc(NNC(=O)c2ccccc2O)cc1	-2.9*	-3.7
O=C(Oc1cccc2cccnc12)c1cc(C(F)(F)F)cc(C(F)(F)F)c1	-3.2*	-0.025
CC(C)=CC(=O)Nc1nnc(Cc2ccccc2)s1	-1	.
O=C(NN1S(=O)(=O)c2ccccc2S1(=O)=O)c1cccc(F)c1	.	-4.1*
SMILES	AID504770	Ba CapD inh
O=c1c(=NO)c(=O)c2ccccc12	2.2	-5.4*
CC(=O)NC1=CC(=O)c2nonc2C1=O	-9.2*	3.2
CC(C)c1ccc(Nc2s[nH]c(=O)c2C#N)cc1	.	0.19
CCOC(=O)c1cnc2c(CC)cccc2c1NCCO	-0.4	.
Cc1ccc(NC(=O)c2ccc3ncsc3c2)c(O)c1	-1.7	.
CC1(NC(=O)CSC(C)(C)C)CCS(=O)(=O)C1 (configuration not stated)	-0.2	.
Cc1c(C(=O)O)sc2nc3n(c(=O)c12)CCC3	.	-5.2*
CNC(=O)c1cn(-c2ccccc2)c(=O)c2ccccc12	0.65	4.8
COc1ccc(N2C(=O)C(O)=CC2(OC)c2ccccc2)cc1 (configuration not stated)	1.4	-4.5*
Cc1noc(/C=C/N2CCOCC2)c1S(=O)(=O)N(C)CC(=O)NC1CCCCC1	0.7	-5.5*
CCc1[nH]c(=S)[nH]c(=O)c1C#N	-0.2	-6.5*
O=c1c2ccccc2nc2n1C(CSc1cccc(Cl)c1)CS2 (configuration not stated)	.	0.45
Cc1ccc2cccc(Cl)c2n1	.	-0.12
CC(=O)N(C(C)=O)S(=O)(=O)c1ccc(N=NN(C)C)cc1	-1.5	-5.1*
C=CCN(C(=O)c1ccc(C)s1)c1nc(-c2ccc(S(C)(=O)=O)cc2)cs1	0	.
N#CSC1C=CS(=O)(=O)C1 (configuration not stated)	-4.8*	0.72
Cc1cccc(-n2c(SCc3c(C)noc3C)nc3ccccc32)c1	0.3	.
C=CCN1C(=O)CS/C1=C(\C#N)S(=O)(=O)c1ccc(C)cc1	-2.9*	-1.6
N#Cc1ccc(N2C(=O)C3C4c5ccccc5C(c5ccccc54)C3C2=O)cc1 (configuration not stated)	.	0.03
Cc1ccc(Sc2ccc(C(=O)O)cc2NC=O)cc1	-0.35	0.1
Cn1c(=O)c2cn(-c3ccccc3)cc2n(C)c1=O	1.9	4.1
O=C(N/N=C\c1ccccc1C(F)(F)F)c1ccccn1	-0.65	-0.05
CN(C)N=Nc1ccc(S(=O)(=O)NC(=O)Cc2ccccc2)cc1	0.75	-1.4
CCOC(=O)C1=NN(C(=O)c2cccc([N+](=O)[O-])c2)C(O)(C(C)(C)C)C1 (configuration not stated)	.	-0.52
N#Cc1ccccc1N1C(=O)C=CC1=O	-3.5*	-0.88
CCN1C(=O)N(c2ccc(C)c(Cl)c2)S(=O)(=O)c2ccccc21	0.1	0.28
Cn1ncc2c(NC3CCCCC3)ncnc21	2.5	0.94
N#CC(C#N)=C(N)/C(C#N)=C\c1ccc(-c2ccccc2)o1	0.35	.
